Screening results from PubChem BioAssay.
This is a sample that favours compounds with a hit; in the whole collection about 19% have one here.
Giardia killer: Giardia lamblia killing; Giardia lamblia trophozoite viability; activity change, % at 7.66 µM, hits read low; 0.15% of 340,000 active; in the data active means activity change below about -80%; inconclusive means between about -30% and that limit;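 further: parasites exposed to compound for two days anaerobically before the ATP read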
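ATP-content bioluminescence gauges trophozoite survival. Cells (100/well) receive compound and incubate anaerobically for 48 hrs at 37 deg C; detection reagent follows for 15-30 min at room temperature.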
TDP1 block: blocks human tyrosyl-DNA phosphodiesterase 1 | Q9NUW8 | recombinant TDP1, AlphaScreen DNA substrate cleavage | 0.28% of 350,000 active | AID 485290 | Potency, µM (series often up to 130 µM), for the others: top-dose activity change, negative = inhibition, actives largely listed as inhibitors; further: potency means the concentration at half of the fitted maximal effect; nearly all actives have a fitted effect of over 40% in size
Target sequence (Q9NUW8 whole entry, looked up): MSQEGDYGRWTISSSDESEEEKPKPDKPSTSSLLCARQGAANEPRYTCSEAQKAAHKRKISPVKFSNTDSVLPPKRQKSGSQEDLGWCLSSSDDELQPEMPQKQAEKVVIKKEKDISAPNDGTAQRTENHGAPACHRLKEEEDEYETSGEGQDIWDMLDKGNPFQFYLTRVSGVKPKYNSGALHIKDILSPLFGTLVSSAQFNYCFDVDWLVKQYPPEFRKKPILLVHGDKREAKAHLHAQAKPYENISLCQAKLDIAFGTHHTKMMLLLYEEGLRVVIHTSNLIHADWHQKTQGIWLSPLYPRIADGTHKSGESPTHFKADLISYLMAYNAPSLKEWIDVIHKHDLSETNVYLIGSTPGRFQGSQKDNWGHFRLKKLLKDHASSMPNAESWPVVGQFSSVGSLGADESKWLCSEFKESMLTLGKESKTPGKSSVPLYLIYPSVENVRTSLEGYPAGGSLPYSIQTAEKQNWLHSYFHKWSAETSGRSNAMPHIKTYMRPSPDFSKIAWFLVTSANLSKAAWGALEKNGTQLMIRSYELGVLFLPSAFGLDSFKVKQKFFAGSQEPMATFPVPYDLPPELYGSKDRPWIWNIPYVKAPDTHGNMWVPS
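Here, a 5' biotin and 3' phosphotyrosine-FITC DNA oligonucleotide reports Tdp1 activity: intact substrate bridges AlphaScreen beads, while cleavage leaves a 3' phosphate and drops signal. All incubations at room temperature.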
IL1B secr inh: inhibitors of inflammasome signaling (IL-1 beta secretion) | THP-1 LPS/ATP IL-1B secretion, AlphaLISA, 16 h; active compounds read low | activity change, % at 57.5 µM | 4.7% of 360,000 active; in the data active means activity change below about -50%; inconclusive means mostly about -30% to -49%
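Secreted IL-1B measured by AlphaLISA bead assay after 16 h compound exposure of THP-1 cells; compounds (final up to 57.5 uM) added 1 h before LPS (250 ng/mL) and ATP (1.25 mM) stimulation; lower signal means less secretion.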
ELG1 repair inh: ELG1-dependent DNA repair inhibition; 2.3% of 330,000 active; Potency, µM (doses to about 46.1 µM), for inactives: top-dose activity change, negative = inhibition, usual class: inhibitors; HEK293T ELG1-luciferase reporter, luminescence, 16 h; DNA damage induced by 5-fluorouridine; AID 504467; further: potency means the concentration at half of the fitted maximal effect; nearly all actives have a fitted effect of over 55% in size
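5-Fluorouridine DNA damage + compound/DMSO, 2,000 cells/well, 16 h, 37 °C/5% CO2. ONE-Glo, 30 min RT, luminescence. Readout = decrease in reporter signal.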
DT40 TDP1 CPT: growth inhibition of DT40 Tdp1-/-;hTDP1 cells with camptothecin (screen for TDP1 inhibitors) | chicken DT40 Tdp1-/-;hTDP1 cells + 20 nM CPT, ATP luminescence, 48 h | Potency, µM (doses to about 46.2 µM), without a hit: top-dose activity change, negative = growth inhibition, usual class: inhibitors | 12% of 420,000 active | AID 686979; further: potency means the concentration at half of the fitted maximal effect; nearly all actives have a fitted effect of over 55% in size
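Cell growth measured by CellTiter-Glo luminescence after a minimum 48 h, 37 C compound exposure with 20 nM CPT in Tdp1-knockout DT40 cells stably expressing hTDP1, seeded 400/well; qHTS titration format.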
TDP1 cell noCPT: qHTS for Inhibitors of human tyrosyl-DNA phosphodiesterase 1 (TDP1): qHTS in cells in absence of CPT. DT40 Tdp1-/- hTDP1 cells, no CPT, ATP luminescence, 48 h. Potency, µM (doses to about 46.2 µM), for the others: at the top dose activity change, negative = growth inhibition, usual class: inhibitors. 15% of 420,000 active. AID 686978, 2013; further: potency means the concentration at half of the fitted maximal effect; nearly all actives have a fitted effect of over 55% in size
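Cells were dispensed at 400 per well, compounds added by pin tool, plates incubated ≥48 hr at 37 °C, then CellTiter-Glo added for 30 min at room temperature before luminescence reading. Line: DT40 Tdp1-/- complemented with hTDP1; camptothecin omitted.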
An asterisk follows results filed as active; ? = inconclusive; . = no result shown; [ ] = dose if it differs, or a comment. Unless noted, the call rests on the fitted dose curve; in most records, active means well fitted curve in the direction sought with a large enough effect; inconclusive means small, poorly fitted or top-dose-only effect, or another doubt; inactive means no such curve, though single readings can be large; an effect the other way counts as inactive or inconclusive. On the % scale 0 is the no-effect control and ±100 the full control effect.

SMILES	Giardia killer	TDP1 block	IL1B secr inh	ELG1 repair inh	DT40 TDP1 CPT	TDP1 cell noCPT
O=C(OCc1cn([C@H]2CN(C(=O)c3cccs3)[C@@H](c3ccc(Cl)cc3)C[C@@H]2O)nn1)c1ccccc1	.	.	45	.	23µM*	?
COc1cc(CCc2ccccc2)c(C(=O)O)c(O)c1C/C=C(/C)CCC=C(C)C	-3	-3%[56.1 µM]	35	?	?	16µM*
Cc1cc(NC(=O)CSc2nc(C(C)C)nc3sc(C)c(C)c23)no1	6	7%	13	3%	-26%	-29%
Cc1ccsc1C(=O)OC(C)C(=O)Nc1ccc(Cl)cn1 (stereo not given)	-1	-5%	0	-1%	?	26µM*
CCn1c(=O)c(C(=O)CN2CCc3ccccc32)c(N)n(Cc2ccccc2)c1=O	-5	3%	0	?	?	?
Cc1cc(C)cc(C(=O)NC(CC(N)=O)c2ccc(N3CCN(c4ccccc4)CC3)c([N+](=O)[O-])c2)c1 (stereo not given)	-26	.	-7	-7%	?	-21%
COc1ccc(N2C(=O)CC(c3cc(OC)c(OC)c(OC)c3)CC2=O)cc1	25	.	35	?	15µM*	13µM*
COc1ccc(C(=O)NNC(=S)NC(=O)c2cccs2)cc1	-5	11%	91	-23%	15µM*	?
OC(Cc1ccccc1)c1ncc(-c2ccc(Cl)cc2)[nH]1 (stereo not given)	.	.	7	.	?	16µM*
NC(CCc1ccccc1)c1csc(Nc2nccc(C(F)(F)F)n2)n1 (stereo not given)	.	.	-18	.	?	?
CSc1nc2[nH]c(=O)n(O)c(=O)c2n1Cc1ccccc1	-18	.	-9	.	?	18µM*
Cc1ccc(C(=O)CSc2nnc(COc3cccc4cccnc34)o2)cc1	-19	7%	?	?	10µM*	23µM*
CCN1C[C@@H]2[C@@H]3C(=O)N(C)C(=O)[C@@H]3[C@](Cc3ccccc3)(C(=O)OC)N2C1=NCc1ccccc1	-8	.	22	.	0%	-4%
CCOc1ccc(CNC(=O)c2ccc(CSc3nc4ccncc4n3Cc3ccc(F)cc3)cc2)cc1	.	5%	.	.	?	?
CCOC(=O)CNC(=O)c1cc2c(=O)n(CC)c3ccccc3c2s1	.	5%	.	.	27%	13%
COC(=O)C1(Cc2cc(-c3cccc(Br)c3)no2)CCN(C(=O)OC(C)(C)C)CC1	-17	.	-7	-16%	?	?
O=C(N/N=C/c1cc(Br)cc(Br)c1O)c1cccc(S(=O)(=O)N2CCOCC2)c1	-8	.	80	?	3.7µM*	3.7µM*
Cc1ccc(C(C)C)c(OCc2n[nH]c(=S)o2)c1	-11	0%	33	5%	-13%	-24%
CCOC(=O)C1=C(c2ccccc2)NC(=S)NC1c1cc([N+](=O)[O-])ccc1OC (stereo not given)	-18	4%	-6	14%	-25%	?
Cc1nc2nc(-c3ccc(Cl)cc3Cl)nn2c(C)c1CCC(=O)Nc1ccc(F)cc1	.	0%	.	.	1%	0%
CSc1ccc(NC(=O)C2(C)CCN2C(=O)c2ccccc2CCc2ccccc2)cc1 (stereo not given)	.	.	-7	.	?	?
CC(O)(c1cccnc1)c1nc(-c2ccc3c(c2)OCO3)cs1 (stereo not given)	.	.	22	.	16µM*	?
Cc1ccc(NC(=O)CN2C(=O)NC(Cc3c[nH]c4ccccc34)C2=O)cc1S(=O)(=O)N1CCCCC1 (stereo not given)	-9	5%	?	?	21µM*	21µM*
CCc1cnc2c(c1SCC(=O)c1ccc(Cl)cc1)c(=O)n(C)c(=O)n2C	.	-3%	.	.	13µM*	21µM*
O=C(NCc1ccccc1)c1ccc(Cl)cc1	-8	.	7	6%	3%	3%
